Screening results deposited in PubChem BioAssay by The Scripps Research Institute Molecular Screening Center.
A selection: hits, their analogues and other compounds. The true share with any hit is near 4.1%.
DAX1 inh-1 = NR0B1 (DAX1) inhibition; P51843; HEK293 Gal4-DAX1 luciferase reporter, luminescence; inhibition, % at 6.75 µM; 340,000 tested, 0.99% active;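 active = inhibition above the mean over all tested compounds plus 3 SD, cut at about 4.2% in these data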;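 note: 0% = DAX1-transfected cells with DMSO and 100% = empty-vector control cells with DMSO; inhibition shows as a rise in luminescence from relieved DAX1 repression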
Target sequence (P51843 207-470 limits assumed): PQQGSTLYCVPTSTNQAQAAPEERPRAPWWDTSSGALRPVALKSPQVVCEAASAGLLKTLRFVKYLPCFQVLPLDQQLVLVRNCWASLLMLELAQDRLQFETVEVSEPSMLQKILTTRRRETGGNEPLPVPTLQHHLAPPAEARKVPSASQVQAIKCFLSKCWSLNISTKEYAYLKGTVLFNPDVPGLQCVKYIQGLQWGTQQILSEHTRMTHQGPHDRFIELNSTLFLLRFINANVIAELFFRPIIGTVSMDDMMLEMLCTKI
DAX1 inh-2 = inhibitors of DAX1 repression of SF-1 activated StAR promoter | HEK293T StAR-luciferase reporter, SF-1/DAX-1 repression relief | inhibition, % at 6.8 µM | 370,000 tested, 1.1% active;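 active = inhibition above the mean over all tested compounds plus 3 SD, cut at about 3.6% in these data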;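 note: 0% = DAX-1 cells with DMSO and 100% = cells lacking DAX-1 with DMSO; higher inhibition means more luminescence from relief of DAX-1 repression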
hcDAF-12 act = H. contortus DAF-12 activation, primary screen. HEK293 hcDAF-12 lit1-tk-luc reporter, luminescence; 0% DMSO, 100% Δ7-dafachronic acid. activation, % at 6.8 µM. 370,000 tested, 1.4% active;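 active = activation above the mean of all tested compounds plus 3 SD, cut at about 5.5% in these data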;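 note: 100% = response to 3 µM Δ7-dafachronic acid high control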
ssDAF12 agonist = activates DAF-12 receptor from parasite S. stercoralis; HEK293 ssDAF-12/GRIP1 lit1-tk-luc reporter, luminescence; % of 3 µM dafachronic acid response; activation, % at 6.8 µM; 370,000 tested, 1% active; AID 652126;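 active = activation above the mean over all tested compounds plus 3 SD, cut at about 0.9% in these data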;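 note: 0% = DMSO-only wells and 100% = 3 µM delta7-dafachronic acid wells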
hgDAF12 agonist = agonists of H. glycines DAF-12 nuclear receptor; HEK293 GAL4-hgDAF12 UAS-luciferase reporter, agonist luminescence; normalized to butyrate control; activation, % at 6.8 µM; 370,000 tested, 1.8% active;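 active = activation above a cutoff set at the mean of all screened compounds plus 3 SD, cut at about 10% in these data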;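 note: 0% = DMSO wells and 100% = sodium butyrate wells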
DAX1 conf = confirmation of human DAX1 (NR0B1) inhibitors | shares compounds with DAX1 inh-2 | HEK293T StAR-promoter luciferase reporter, SF-1/DAX-1 repression | inhibition, % at 6.8 µM | 2,400 tested, 87% active;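 active = inhibition above the average of every tested compound plus 3 SD, cut at about 3.8% in these data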;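 note: 0% = DAX-1 cells with DMSO and 100% = no DAX-1 control cells with DMSO; active compounds raise luminescence by relieving repression of the StAR reporter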
Target sequence (P51843 whole entry, looked up): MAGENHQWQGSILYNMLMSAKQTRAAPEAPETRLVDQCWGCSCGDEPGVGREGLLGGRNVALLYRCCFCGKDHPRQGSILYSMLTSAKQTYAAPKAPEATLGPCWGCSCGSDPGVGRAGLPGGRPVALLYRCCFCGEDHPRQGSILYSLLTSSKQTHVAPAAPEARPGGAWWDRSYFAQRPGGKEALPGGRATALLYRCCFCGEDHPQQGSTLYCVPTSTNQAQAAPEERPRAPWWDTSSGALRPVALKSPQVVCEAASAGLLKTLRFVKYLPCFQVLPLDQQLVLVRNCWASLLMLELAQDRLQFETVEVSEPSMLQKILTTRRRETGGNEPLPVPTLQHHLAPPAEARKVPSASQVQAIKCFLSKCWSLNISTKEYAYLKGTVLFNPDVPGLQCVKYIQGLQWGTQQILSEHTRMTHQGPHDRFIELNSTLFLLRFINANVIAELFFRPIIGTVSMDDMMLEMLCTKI
SF1 AF2mut Luc = counter-screen for DAX1 inhibitors: nonselective inhibitors with SF-1 AF2 mutant; HEK293 StAR-luciferase, luminescence; inhibition, % at 6.8 µM; shares compounds with DAX1 inh-2; 2,400 tested, 78% active; AID 652136;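 active = inhibition above the mean of all tested compounds plus 3 SD, cut at about 3% in these data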;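 note: 0% = DAX-1 transfected cells with DMSO and 100% = cells without DAX-1 with DMSO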
The depositor's hits bear a star; . = no result given.

SMILES | DAX1 inh-1 | DAX1 inh-2 | hcDAF-12 act | ssDAF12 agonist | hgDAF12 agonist | DAX1 conf | SF1 AF2mut Luc
COc1cccc(-n2nnc3c(=O)n(CC(=O)N4CCC(C)CC4)cnc32)c1 | 0.7 | -1.0 | -1.6 | -1.2 | 0.4 | . | .
Cc1ccn2cc(-c3ccc4c(c3)NC(=O)CO4)nc2c1 | 1.1 | 5.3* | 1.4 | -0.9 | 10.8* | 8.6* | 6.0*
CCOC(=O)[C@]12CCCC=C1N(Cc1ccco1)C(=O)[C@H](CC(=O)NCc1ccccc1)C2 | . | 4.7* | 1.1 | -1.4 | 2.5 | 1.4 | 2.7
COc1cccc(NC(=O)Nc2ccc3c(c2)OCO3)c1 | 1.2 | 8.4* | 2.9 | -0.1 | 9.6 | 6.2* | 4.9*
CCCC(=O)Nc1ccc2oc(-c3ccncc3)nc2c1 | 0.8 | -0.1 | 0.0 | -1.3 | -0.5 | . | .
O=S1(=O)CC(N2CCN(CC3CC3)CC2)CN1Cc1ccc(F)cc1 (stereo not drawn) | . | 5.9* | 2.2 | -0.7 | 0.0 | 2.6 | -1.4
CCCCc1c(-c2ccccc2OC)ncn1C(C)c1ccc(Cl)cc1 (stereo not drawn) | . | 0.1 | -0.3 | -1.4 | 2.3 | . | .
COCCCNC(=O)C[C@H]1C[C@H](C(=O)N2CCOCC2)[C@@]2(CCC3CCCC3)c3[nH]c4cc(-c5ccco5)ccc4c3CCN2C1=O | -1.3 | 5.8* | 0.4 | -1.3 | -2.3 | 0.5 | 0.6
COC(=O)[C@]12C[C@H](CC(=O)NCCC(C)C)C(=O)N(Cc3ccc(Cl)cc3Cl)C1=C[C@H](C(C)(C)C)O[C@@H]2C | . | -1.0 | -0.8 | -0.9 | -0.6 | . | .
COc1ccc(NC(=S)NC(=O)c2ccccc2)cn1 | 1.2 | 4.6* | 1.5 | -0.3 | 13.2* | 3.5 | 4.3*
COc1ccc(NC(=O)COC(=O)c2cc(C)oc2C)c([N+](=O)[O-])c1 | 0.4 | 4.6* | -1.5 | -1.2 | -1.5 | -2.4 | -2.0
CCN(CC)c1ccc(S(=O)(=O)N2CCOCC2)cc1NC(=O)COC(=O)c1cccnc1SC | 0.7 | 5.3* | -0.3 | -1.3 | 1.5 | -0.7 | -0.1
Cc1ccnc(NC(=O)c2ccc(C(=O)c3ccccc3)cc2)c1 | -2.8 | 9.1* | 3.5 | -0.6 | 9.1 | 11.1* | 3.2*
CC(C)n1nnnc1C1c2ccccc2C(=O)N1CCc1c[nH]c2ccccc12 (stereo not drawn) | . | 5.5* | 2.5 | -0.7 | 5.4 | 2.6 | 2.3
COc1ccc(C(=O)C[n+]2cn(C(F)F)c3ccccc32)c(F)c1 | 0.9 | 7.3* | 2.6 | -0.4 | 8.9 | 2.4 | 3.9*
CCN(CC)CCn1c(=S)[nH]c2cc(C(=O)NCCc3ccc(OC)c(OC)c3)ccc2c1=O | 0.1 | -0.5 | 1.0 | -0.9 | 0.9 | . | .
O=C(c1cc([N+](=O)[O-])ccc1N1CCOCC1)N1CCN(c2ccccc2)CC1 | 1.2 | 13.8* | 0.9 | 0.5 | -3.7 | 17.4* | -5.6
O=C(N/N=C\c1ccoc1)c1ccco1 | 2.1 | 6.6* | 3.5 | -0.6 | 7.8 | 2.5 | 2.4
O=C(NCc1ccccc1)[C@H]1CCCN1C(=O)[C@H]1CCCN1C(=O)N1CCCCC1 | . | 0.5 | -1.2 | -1.3 | 0.2 | . | .
CCCn1c(/N=C/c2ccccc2O)nc2ccccc21 | 1.3 | -0.5 | -1.9 | -0.8 | 0.3 | . | .
O=C(CSc1nc2[nH]c(=O)cc(O)c2s1)Nc1cccc(Br)c1 | 0.8 | 5.7* | -0.2 | -1.2 | -0.5 | 2.2 | 2.1
Cc1ccc2nc(-c3ccc(Cl)cc3)c(Cc3ccccc3C(F)(F)F)n2c1 | . | 7.7* | 1.9 | -0.7 | 11.8* | 3.7* | 3.7*
CCc1nnc(NS(=O)(=O)c2ccc(NC(=O)c3cccc(Br)c3)cc2)s1 | -0.3 | 4.5* | 2.2 | -0.2 | 0.1 | 1.2 | 0.1
CC(C)NC(=O)C1Cc2c(-c3ccc4c(c3)OCO4)ccnc2O1 (stereo not drawn) | . | -1.1 | -0.7 | -0.6 | -3.4 | . | .
CCCCNC(=O)C[C@@H]1C[C@@]2(C(=O)OCC)CCCC=C2N(CCc2ccc(OC)c(OC)c2)C1=O | . | 5.2* | -1.4 | -1.7 | -1.7 | 1.4 | -0.7
SMILES | DAX1 inh-1 | DAX1 inh-2 | hcDAF-12 act | ssDAF12 agonist | hgDAF12 agonist | DAX1 conf | SF1 AF2mut Luc
CC(=O)c1c(C)[nH]c(C(=O)Nc2ccc(C)c(C)c2)c1C | 1.9 | 4.6* | 0.7 | 0.2 | 8.8 | 10.4* | 7.4*
COc1ccc2oc(C(=O)NCCc3ccccc3)c(C)c2c1 | -2.1 | 5.2* | 2.8 | -0.7 | 2.5 | 7.1* | -0.4
Cc1ccc2nc(-c3cccc(Cl)c3)c(Cc3cccc(F)c3)n2c1 | . | 4.8* | 1.6 | -0.7 | 5.3 | 2.4 | 2.3
CCN(Cc1cc(OC)c(OC)c(OC)c1)C(=S)Nc1cccc(SC)c1 | -1.8 | -0.7 | -2.5 | -1.6 | -0.6 | . | .
Cc1cc2c(nc1C)CCCN2Cc1ccccn1 | . | -0.4 | 0.9 | -0.6 | 1.0 | . | .
COc1ccc(C(=O)O/N=C(\C)c2nccs2)cc1 | -0.7 | 0.0 | -0.2 | -1.5 | 2.5 | . | .
O=C(COC(=O)C1CC2CCCC(C1)C2=O)NC1CCCCC1 (stereo not drawn) | 1.0 | 1.4 | 0.0 | -1.1 | 1.9 | . | .
OC(c1ccccc1)(c1nc(-c2cc3ccccc3o2)cs1)C(F)(F)F (stereo not drawn) | . | 2.6 | -0.1 | -0.8 | 5.5 | . | .
Cc1ccc(NC(=S)NC(=O)C2CCCC2)cc1C | 0.8 | 4.6* | 2.5 | -0.2 | 10.5* | 5.3* | 4.8*
Nc1nc2ccc(O)cc2s1 | -1.9 | 0.1 | -0.9 | -0.8 | -2.6 | . | .
COC(=O)c1ccc(NC(=O)C(=O)c2cccn2C)cc1 | -2.8 | 6.9* | 5.1 | 0.4 | 18.2* | 15.1* | 7.3*
CC(=O)c1cccc(NC(=O)/C(=C\c2ccco2)NC(=O)c2ccco2)c1 | 1.3 | 4.9* | -1.2 | -1.3 | -0.3 | 0.8 | 0.7
O[C@H](COc1ccc(C(F)(F)F)cc1)CN1CCC(C(O)(c2ccccc2)c2ccccc2)CC1 | . | 1.8 | -0.6 | -1.4 | -2.2 | . | .
O=C(O)CSc1nnc(-c2ccc3c(c2)OCO3)o1 | -0.2 | 0.3 | 1.4 | 0.1 | 2.7 | . | .
O=C(CSc1nc2ccccc2o1)Nc1nc2ccc(Br)cc2s1 | 1.0 | -0.1 | -0.2 | -1.5 | 0.0 | . | .
COc1cc2c(c(OC)c1OC)-c1ccc(OC)c(=O)cc1[C@@H](NC(C)=O)CC2 | 0.8 | 6.5* | 1.0 | -0.7 | -5.7 | 23.2* | -4.2
COC(=O)[C@@]12C[C@@H](CC(=O)NCc3ccc(C)o3)C(=O)N(CCc3ccc(OC)c(OC)c3)C1=CCC(C)(C)C2 | . | 5.8* | -0.4 | -1.1 | 0.0 | 2.4 | 0.7
c1ccc(OCCNc2ccn3nc(-c4ccc(OCCN5CCOCC5)cc4)cc3n2)cc1 | . | -3.7 | -0.8 | 0.6 | -1.5 | . | .
Cc1cnc(NC(=O)c2ccc3ncsc3c2)s1 | 2.4 | 12.7* | 5.1 | -0.4 | 12.5* | 15.1* | 6.7*
O=C(CNC(=O)c1cccs1)c1ccc(F)cc1 | 1.0 | 4.7* | 4.9 | -0.5 | 13.2* | 16.3* | 6.9*
Cc1cc(C(=O)N/N=C/c2c[nH]c3ccccc23)c(C)o1 | 0.5 | 0.7 | 2.8 | 0.8 | 7.6 | . | .
